Among the test systems are NCI-H23 lung; NCI-H226 lung; NCI-H322M lung; HOP-62 NSCLC; NCI-H460 lung; HOP-92 NSCLC; NCI-H522 lung; A549/ATCC NSCLC; 786-0 renal; COLO 205 colon.
Holding throughout (assay): NCI-60 one-dose screen, 48 h (100 = growth as untreated, 0 = no growth, -100 = all killed)
Common to all, as to settings: 10 µM unless noted

The panel holds about 83,000 compounds, 20% with a hit somewhere; the sample as a whole holds those more often.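 A percent growth of 40 corresponds to 60% growth inhibition; 0 means no net growth; -100 means all cells died. Active threshold: below 10.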 A number with no mark means an inactive call. Calls of active or inactive are those of the source.

Consider `Nc1cc(-c2nc3sccn3c2-c2ccnc(NCCCNS(=O)(=O)c3ccc(F)cc3)n2)ccc1F`, for which the growth was 63.5% with NCI-H23 lung; 50.7% with NCI-H226 lung; 69.9% with NCI-H322M lung; 78.1% with HOP-62 NSCLC; 47.4% in the experiment with NCI-H460 lung; 96.9% with HOP-92 NSCLC. The growth is 48% in the experiment on NCI-H522 lung, 41.4% in the experiment on A549/ATCC NSCLC, 61.3% in the experiment with 786-0 renal and 32.4% in the experiment on COLO 205 colon.
In the case of `OC(c1cccc(C(F)(F)F)c1)c1cnccc1NC1CCCCCC1` (stereo not given), the growth was 26.1% with NCI-H23 lung; 62.4% in the experiment with NCI-H226 lung; 46.3% in the experiment on NCI-H322M lung; 74.4% in the experiment on HOP-62 NSCLC; -23.9% (active) in the experiment with NCI-H460 lung; 5.31% (active) with HOP-92 NSCLC. For the same compound, the growth was 58.6% in the experiment on NCI-H522 lung, 53.8% in the experiment on A549/ATCC NSCLC, 56.2% in the experiment on 786-0 renal and -76.3% (active) in the experiment on COLO 205 colon.
Regarding `COc1cc(-c2nc3ccccc3s2)ccc1NC(=O)COc1ccc(Cl)cc1`, the growth was 38.3% in the experiment on NCI-H23 lung; 60% in the experiment with NCI-H226 lung; 71% in the experiment with NCI-H322M lung; 29.1% in the experiment with HOP-62 NSCLC; 13.4% with NCI-H460 lung; 8.1% (active) in the experiment on HOP-92 NSCLC. In addition, the growth in the experiment on NCI-H522 lung was 38.6%; with A549/ATCC NSCLC it was 49.2%; in the experiment on 786-0 renal, 16.8%; with COLO 205 colon, 52.8%.
Turning to `Cl/C(=N\Nc1ccccc1)c1ccccc1`, the growth in the experiment with NCI-H23 lung is 91.4%; in the experiment with NCI-H226 lung, 91%; in the experiment on NCI-H322M lung, 75.4%; in the experiment with HOP-62 NSCLC, 96%; in the experiment with NCI-H460 lung, 106%; in the experiment on HOP-92 NSCLC, 97.9%. The growth with NCI-H522 lung is 72.8%; in the experiment with A549/ATCC NSCLC, 85.4%; with 786-0 renal, 102%; in the experiment on COLO 205 colon, 98.4%.
For the compound `CC/C(Cc1ccccc1)=C(/c1ccc(O)cc1)c1ccc(OCCN2CCCC2)cc1`, the growth in the experiment with NCI-H23 lung is 8.75% (active); in the experiment with NCI-H226 lung, 71.2%; in the experiment with NCI-H322M lung, -18% (active); with HOP-62 NSCLC, -22.3% (active); with NCI-H460 lung, -90.5% (active); in the experiment with HOP-92 NSCLC it was -12.8% (active). Further, the growth in the experiment with NCI-H522 lung was -54.3% (active); in the experiment on A549/ATCC NSCLC, -59.1% (active); in the experiment on 786-0 renal it was -83.6% (active); in the experiment with COLO 205 colon, -71.8% (active).
For `COc1ccc(-c2cc(C(=O)N=Nc3c(O)[nH]c4ccccc34)no2)cc1`, the growth is 101% in the experiment with NCI-H23 lung; 94% in the experiment with NCI-H226 lung; 103% in the experiment on NCI-H322M lung; 91.6% in the experiment on HOP-62 NSCLC; 102% with NCI-H460 lung; 100% in the experiment on HOP-92 NSCLC. Also, the growth in the experiment on NCI-H522 lung was 82.4%; in the experiment on A549/ATCC NSCLC, 107%; with 786-0 renal, 104%; in the experiment with COLO 205 colon, 111%.
On to `CCCCN(CCCC)CCC(C)(O)c1cc2ccccc2c2ccccc12` (stereo not given), for which the growth in the experiment with NCI-H23 lung was 83.8%; in the experiment with NCI-H226 lung, 107%; in the experiment on NCI-H322M lung, 73.5%; in the experiment on HOP-62 NSCLC it was 106%; in the experiment with NCI-H460 lung, 90.1%; in the experiment with HOP-92 NSCLC, 44.2%. In addition, the growth in the experiment on NCI-H522 lung is 91.4%; in the experiment with A549/ATCC NSCLC it was 83.5%; in the experiment on 786-0 renal it was 103%; in the experiment with COLO 205 colon it was 92.7%.
On to `CC(=O)CC(C)(C)c1ccc(Cl)cc1`, for which the growth is 95.5% with NCI-H23 lung; 99% in the experiment on NCI-H226 lung; 107% with NCI-H322M lung; 93.3% with HOP-62 NSCLC; 108% with NCI-H460 lung; 80% in the experiment with HOP-92 NSCLC. Also, the growth in the experiment with NCI-H522 lung was 95.5%; in the experiment on A549/ATCC NSCLC it was 103%; in the experiment on 786-0 renal, 97.8%; with COLO 205 colon, 116%.
`COc1ccc(-c2cc(=O)[nH]c3c(OC)c4ccccc4c(OC)c23)cc1`: the growth in the experiment with NCI-H23 lung is 19.2%; in the experiment on NCI-H226 lung it was 39.9%; with NCI-H322M lung, 41.8%; in the experiment with HOP-62 NSCLC it was 36.8%; with NCI-H460 lung it was 8.71% (active); in the experiment on HOP-92 NSCLC, 73.9%. For the same compound, the growth with NCI-H522 lung is -17.2% (active); with A549/ATCC NSCLC, 23.6%; in the experiment with 786-0 renal, 34.5%; with COLO 205 colon, -58.8% (active).
For the compound `O=C(O)c1ccccc1Nc1cccc(S(F)(F)(F)(F)F)c1`, the growth in the experiment on NCI-H23 lung is 96.8%; in the experiment on NCI-H226 lung it was 88.9%; with NCI-H322M lung, 101%; in the experiment on HOP-62 NSCLC it was 88.4%; with NCI-H460 lung it was 102%; in the experiment with HOP-92 NSCLC, 96.1%. The growth with NCI-H522 lung was 61.9%; with A549/ATCC NSCLC it was 84.2%; in the experiment with 786-0 renal, 110%; with COLO 205 colon, 104%.
Consider `O=C1/C(=C/c2ccc(F)cc2)CN(C(=O)CCN2CCC(=NO)CC2)C/C1=C\c1ccc(F)cc1`, for which the growth with NCI-H23 lung was -26.5% (active); in the experiment with NCI-H226 lung, 72.8%; with NCI-H322M lung, -11.8% (active); in the experiment with HOP-62 NSCLC, -37.7% (active); in the experiment on NCI-H460 lung it was -26.9% (active); with HOP-92 NSCLC, -5.42% (active). For the same compound, the growth in the experiment on NCI-H522 lung was -72.6% (active); with A549/ATCC NSCLC, 28.4%; in the experiment on 786-0 renal it was -44.7% (active); with COLO 205 colon it was -81.9% (active).
Consider `CCCCCN(CCCCC)CCC[C@@H](C)[C@H]1CC[C@H]2[C@@H]3[C@H](OCCCN)C[C@@H]4C[C@H](OCCCN)CC[C@]4(C)[C@H]3C[C@H](OCCCN)[C@]12C`, for which the growth was 49.2% in the experiment with NCI-H23 lung; 75.2% in the experiment with NCI-H226 lung; 24.6% in the experiment on NCI-H322M lung; 48.3% in the experiment on HOP-62 NSCLC; 45.2% in the experiment on NCI-H460 lung; 50% with HOP-92 NSCLC. Besides, the growth in the experiment on NCI-H522 lung was 28.8%; in the experiment on A549/ATCC NSCLC it was 55.2%; in the experiment with 786-0 renal, 61.1%; with COLO 205 colon it was 52.1%.
Consider `COc1ccc(/C=N\NC(=O)CN2CCN(c3cc4c(cc3F)c(=O)c(C(=O)N/N=C/c3ccc(OC)cc3)cn4C3CC3)CC2)cc1`, for which the growth with NCI-H23 lung is 96.3%; in the experiment with NCI-H226 lung, 85.6%; in the experiment on NCI-H322M lung it was 91.7%; in the experiment on HOP-62 NSCLC it was 97.4%; with NCI-H460 lung, 86.1%; with HOP-92 NSCLC, 92.1%. Further, the growth was 73.8% with NCI-H522 lung, 82.8% in the experiment with A549/ATCC NSCLC, 93.9% in the experiment with 786-0 renal and 96.9% in the experiment with COLO 205 colon.

(Values after PubChem BioAssay (NCI).)
